Test results taken from the supplement of paper PMC10681739.

molecular target: T1, ETS1 (UniProt P14921); experiment: TF binding intensity (PBM fluorescence), negative control probe (arbitrary fluorescence units); higher = stronger binding
T1 sequence: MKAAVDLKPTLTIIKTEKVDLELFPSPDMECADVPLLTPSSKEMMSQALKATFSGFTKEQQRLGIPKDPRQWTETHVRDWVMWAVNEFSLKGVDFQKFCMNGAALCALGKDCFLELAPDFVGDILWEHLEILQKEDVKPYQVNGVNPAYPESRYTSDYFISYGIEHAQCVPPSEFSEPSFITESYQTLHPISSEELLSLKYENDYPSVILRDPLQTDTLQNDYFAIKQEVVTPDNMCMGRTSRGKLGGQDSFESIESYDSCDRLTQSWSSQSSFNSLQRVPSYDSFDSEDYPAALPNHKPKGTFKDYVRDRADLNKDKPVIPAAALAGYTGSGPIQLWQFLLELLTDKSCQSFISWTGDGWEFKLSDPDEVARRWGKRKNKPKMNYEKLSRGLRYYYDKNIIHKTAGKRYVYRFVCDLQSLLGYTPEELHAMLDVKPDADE
Procedure: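 gcPBM negative-control 36-bp genomic probes lacking TF binding sites. Each was incubated with recombinant human ETS1 or RUNX1 alone and detected by antibody fluorescence. Values are medians over replicate spots (4 spots for the ETS1-RUNX1 arrays, 3 for the ETS1-ETS1 array). The probes sit in constant array flanks that are not printed.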

Row | Sequence | TF binding intensity
1 | CCTTTGTTAGTGATTTGTGGTAGCTAATGTCGTAAT (protein concentration 1 nM) | 548
2 | CTTCAAAGGCCCCGCATTAGCTGGGGTCGATCCAGA (protein concentration 10 nM) | 154
3 | AGACTGCATACTTATAAAGTGGAGTATGCAGATAAT (protein concentration 10 nM) | 119
4 | GTCCCCTCAAGGACCCCCAGTGCAGGTGAAAAACTG (protein concentration 10 nM) | 174
5 | TCAGCCTGAGAGCTATGTGGGTGAATAAAAATAAAA (protein concentration 1 nM) | 499
6 | GAAATCACGGGACCCCGAGCGGTTGGAGATCTGCCA (protein concentration 10 nM) | 91.7
7 | CCTGCCTCATTTGCTCACGGGCTCCCTCCCTCAAGG (protein concentration 10 nM) | 113
8 | ACATCTCATGGTTTTAAAGTAAATGAATTAAAAGTC (protein concentration 10 nM) | 116
9 | GGCCCTGGGCCTGACCCATGAAATCATTTTTCCCTT (protein concentration 10 nM) | 94.3
10 | TTGGGACCAATTTGACCCACAAACCCTGAAAAAGAG (protein concentration 1 nM) | 497
11 | CATCCCTCTGCCAGATGGAATTTGGAGATAAACCTC (protein concentration 10 nM) | 130
12 | CATATAACTGGTAGAACATCAGGTGTGGGTGGATCA (protein concentration 10 nM) | 111
13 | ACTTTCTATGAGGCTGCCACTCCTGGTACCACACAT (protein concentration 10 nM) | 133
14 | ACTGCTTTTTCACACAGCATCTTAATTGGCCTGTTT (protein concentration 10 nM) | 118
15 | TCCTGTAAGGACATTTTGTGCCTTCTCCCATGATGA (protein concentration 10 nM) | 97.8
16 | CTGGATTTCTGTACTTTGGTTGGCTTATATTACATC (protein concentration 10 nM) | 171
17 | CATTAGATTCTCATAAGGAGCATAACCTAGATCCCT (protein concentration 10 nM) | 104

Row | Sequence | TF binding intensity
18 | ACGTGTGGGGACCCAAGCTATCCCTAAGAAAGCACT (protein concentration 10 nM) | 115
19 | GCTTTTTTTTTCTGTTGTGGGAGAAAGATGAGAGTC (protein concentration 1 nM) | 535
20 | TGACCGGCGCCGACCCGGGGCGCCGAGAGGCCCACC (protein concentration 10 nM) | 115
21 | ACTGGCTAAGGTCTCTCCTGACCTGATTCCATTCTT (protein concentration 10 nM) | 97.3
22 | GGGCCGCGCCGAGGGGACCACGGGACGCCCTCCTTC (protein concentration 10 nM) | 102
23 | GCAGCTCTAGTTTCTACCACACCAATGGGAGGGATC (protein concentration 1 nM) | 320
24 | GTTTATTGCCCACAACATGTCAGGCACAGTGGGAAG (protein concentration 10 nM) | 132
25 | ATTTCTTGAGAAATCTGTGGTTATTATTTAACTCTT (protein concentration 1 nM) | 461
26 | CTGGTGGCCACCCTTGTGGCGCTGAGGTGCTGAGGT (protein concentration 10 nM) | 127
27 | CCAGTGCCCTTGAAATGAAATGGGACTTGCAAGGAG (protein concentration 10 nM) | 121
28 | CCATCGATGAAAAGGCTGCTATCTCTCGCTGATGGG (protein concentration 10 nM) | 139
29 | TTAATTAAGCGGTTTATATCAAGAAAAAGGCATTTC (protein concentration 10 nM) | 115
30 | CCGCACGCGGGCGCGGGCCAGCTGCAGATGGAGAAC (protein concentration 10 nM) | 136
31 | ATGGCCAGTTCACAGTGAGCCAAAGTCCTCCTCACA (protein concentration 10 nM) | 94.5
32 | CTCTGTTACAAAGCTTCACTTCTTAAGAGAGGGCTG (protein concentration 10 nM) | 134
33 | CTAAATGGCATCTGATGTGGTATCTCTCCTCAGTTC (protein concentration 1 nM) | 455
34 | GAGATGCAGCAGCGTCTCCCAGTCCTCACCGCGGCC (protein concentration 10 nM) | 112
